Laboratory results published in the supplement of paper PMC12669032.
Unmarked numbers belong to inactive results.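 Rule for the calls: active = AUC reduced over 20% with Padj below 0.05 in at least 2 of 3 replicates; inactive = otherwise.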

Tests used:
Test in all cases: growth AUC relative to DMSO control (median of replicates) (fraction); higher = more growth (less inhibition), active = hit call of the paper
Conditions in all cases: 20 µM; 24 h
Akkermansia muciniphila = system: Akkermansia muciniphila
Summary of the method: (§1)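 Gut bacterial monocultures in mGAM were treated with 20 µM compound (1% DMSO) and grown anaerobically at 37 °C in round-bottom 96-well plates from OD600 0.05. OD600 was read hourly for 24 h, with the minimum OD set to 0. Area under the growth curve was normalised to the plate median of solvent-only wells, or to row and column medians on the industrial chemical plate. Each value is the median of three biological replicates, each grown on a separate day.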

Bacteroides caccae = system: Bacteroides caccae
Summary of the method: as §1

Bacteroides clarus = system: Bacteroides clarus
Summary of the method: as §1

Bacteroides dorei = system: Bacteroides dorei
Summary of the method: as §1

Bacteroides stercoris = system: Bacteroides stercoris
Summary of the method: as §1

[1] = system: Bacteroides thetaiotaomicron
Summary of the method: as §1

Bacteroides uniformis = system: Bacteroides uniformis
Summary of the method: as §1

[2] = system: Bifidobacterium longum subsp. longum
Summary of the method: as §1

Clostridium difficile = system: Clostridium difficile
Summary of the method: as §1

Collinsella aerofaciens = system: Collinsella aerofaciens
Summary of the method: as §1

| SMILES | growth AUC (Akkermansia muciniphila) | growth AUC (Bacteroides caccae) | growth AUC (Bacteroides clarus) | growth AUC (Bacteroides dorei) | growth AUC (Bacteroides stercoris) | growth AUC [1] | growth AUC (Bacteroides uniformis) | growth AUC [2] | growth AUC (Clostridium difficile) | growth AUC (Collinsella aerofaciens) |
| --- | --- | --- | --- | --- | --- | --- | --- | --- | --- | --- |
| C=CCO/N=C(\CCC)C1=C([O-])CC(C)(C)C(C(=O)OC)C1=O.[Na+] (stereo not given) | 1.2 | 1 | 1.03 | 0.933 | 1.07 | 1.02 | 1.01 | 1.05 | 1.05 | 1.03 |
| Oc1ccccc1 | 1.08 | 0.963 | 0.991 | 1.03 | 0.992 | 0.997 | 1.03 | 0.998 | 1.02 | 1 |
| O=C1NCC[n+]2ccccc21.[Br-] | 1.13 | 0.985 | 1.01 | 0.761 | 0.984 | 0.972 | 1.02 | 0.972 | 1.01 | 0.97 |
| c1ccc2cc3ccccc3cc2c1 | 0.776 (active) | 0.972 | 1 | 1 | 1.01 | 0.987 | 0.999 | 0.81 | 0.997 | 0.961 |
| C#CC(C)N(C)C(=O)Nc1ccc(Cl)cc1 (stereo not given) | 0.974 | 0.995 | 0.985 | 0.978 | 1.1 | 1 | 0.99 | 0.966 | 0.946 | 1 |
| N[C@@H](Cc1cc(I)c(Oc2cc(I)c(O)c(I)c2)c(I)c1)C(=O)O | 1.1 | 0.944 | 0.96 | 1.04 | 0.838 | 0.908 | 1.01 | 0.93 | 0.945 | 0.923 |
| COC(=O)c1csc(C)c1S(=O)(=O)NC(=O)n1nc(OC)n(C)c1=O | 1.17 | 0.981 | 1 | 0.967 | 1.02 | 0.993 | 0.955 | 1.04 | 0.931 | 0.956 |
| Cc1c(Br)c2ccc(F)cc2n1S(=O)(=O)c1ncn(S(=O)(=O)N(C)C)n1 | 0.998 | 1.05 | 1 | 1.01 | 0.997 | 1 | 0.993 | 1.05 | 1.07 | 1.07 |
| O=C(O)c1ccc(Cl)cc1Cl | 0.987 | 1.03 | 0.989 | 0.994 | 0.959 | 1.01 | 0.977 | 0.699 | 0.997 | 1.02 |
| CC(C)N(C(=O)CS(=O)(=O)[O-])c1ccccc1.[Na+] | 1.01 | 1.02 | 1.02 | 1.04 | 0.909 | 0.955 | 1.05 | 1.29 | 1.06 | 0.967 |
| CCCCC(CC)COC(=O)COc1cc(Cl)c(Cl)cc1Cl (stereo not given) | 0.936 | 0.97 | 0.93 | 0.984 | 1.03 | 0.987 | 0.993 | 0.807 | 0.999 | 0.948 |
| Cc1ccc(C(C)NC(=O)[C@@H](NC(=O)OC(C)C)C(C)C)cc1 (stereo not given in full) | 1.06 | 0.975 | 1.03 | 1.01 | 1.11 | 0.984 | 0.973 | 0.97 | 0.951 | 0.986 |
| COc1nc(OC)nc(C(=O)c2cccc(F)c2N(C)S(=O)(=O)C(F)F)n1 | 0.993 | 1 | 1 | 1 | 1.07 | 1.01 | 1.03 | 1.03 | 1.04 | 1.04 |
| CCSC(=O)N(CC)CC | 1.01 | 0.998 | 0.991 | 1.01 | 1.1 | 1.03 | 1.01 | 0.929 | 0.982 | 0.982 |
| O=C(O)C1(C(=O)Nc2ccc(Cl)cc2Cl)CC1 | 1.06 | 1.06 | 0.956 | 1.05 | 1.1 | 1.03 | 1.04 | 0.998 | 1.01 | 1.01 |
| Nc1ccc(S(=O)(=O)Nc2nccs2)cc1 | 0.9 | 1.03 | 0.992 | 0.943 | 0.985 | 0.978 | 1.02 | 0.998 | 0.98 | 0.978 |
| Cc1cc(N(C)C)nc(Cl)n1 | 0.999 | 0.916 | 1.02 | 0.985 | 1.26 | 1.02 | 0.98 | 0.985 | 0.976 | 0.977 |
| COC(=O)c1ccc(CNS(C)(=O)=O)cc1S(=O)(=O)NC(=O)Nc1nc(OC)cc(OC)n1 | 0.864 | 0.988 | 1.02 | 1.01 | 0.871 | 0.991 | 1.01 | 0.917 | 1.02 | 1.01 |
| CCCCCCC(C)OC(=O)C(C)Oc1ccc(Cl)cc1C (stereo not given) | 0.913 | 0.996 | 0.973 | 0.983 | 0.983 | 1 | 1.02 | 0.848 | 1.01 | 0.968 |
| CCCCCCCC(=O)Oc1c(Br)cc(C#N)cc1Br | 1.06 | 0.934 | 0.959 | 1.04 | 0.842 | 1.04 | 0.983 | 1.06 | 1.02 | 0.971 |
| CN(C)C(=O)Nc1ccc(Oc2ccc(Cl)cc2)cc1 | 0.943 | 0.863 | 0.948 | 0.871 | 0.819 | 0.92 | 1.02 | 0.991 | 0.96 | 0.924 |
| Cc1ccc(C)c(O)c1 | 0.958 | 1.02 | 0.98 | 1 | 0.996 | 1 | 1.01 | 1.05 | 1.01 | 1.01 |
| CSc1nnc(C(C)(C)C)c(=O)n1/N=C/C(C)C | 0.944 | 0.905 | 1.04 | 1.02 | 1.35 | 1.02 | 0.988 | 1.08 | 1.01 | 1.02 |
| CCCOC(=O)c1ccc(C(=O)OCCC)nc1 | 1.06 | 1.01 | 0.99 | 1.04 | 0.94 | 1.02 | 0.99 | 1.05 | 0.99 | 0.967 |
| Clc1ccc(C(c2ccccc2Cl)C(Cl)Cl)cc1 (stereo not given) | 1.21 | 1.01 | 0.936 | 0.976 | 0.856 | 0.988 | 0.943 | 1.03 | 1 | 0.847 |
| CC(C)(CO)C(O)(CCc1ccc(Cl)cc1)Cn1cncn1 (stereo not given) | 1.01 | 0.955 | 0.998 | 0.967 | 1.01 | 0.969 | 0.994 | 0.967 | 0.991 | 0.991 |
| Cn1cc(C(=O)Nc2ccccc2-c2cc(F)c(F)c(F)c2)c(C(F)F)n1 | 0.832 | 0.995 | 0.937 | 0.972 | 0.931 | 0.93 | 0.984 | 0.919 | 0.98 | 0.987 |
| Oc1ccc2nc(-c3cscn3)[nH]c2c1 | 0.877 | 1.07 | 0.955 | 0.997 | 0.98 | 0.985 | 0.982 | 1.01 | 0.988 | 1.01 |
| O=S(Cc1ccc(Cl)cc1)c1ccc(Cl)cc1 (stereo not given) | 0.934 | 0.961 | 0.978 | 0.986 | 0.964 | 0.946 | 0.983 | 1.05 | 0.977 | 0.972 |
